SMARCA2 act – SMARCA2 (BRM) function activators, primary screen, cell-based, luminescence, high throughput; MG213 cells, MMTV-luciferase reporter, dexamethasone, overnight; activation, % at 9.1 µM; actives 1% (n = 370,000); AID 652017, 2013; in the data active = activation above about 7.8%
FXN GAA850 act – FXN promoter activators, primary screen, cell-based, luciferase luminescence, HEK293 lucGAA850; HEK293 lucGAA850 FXN promoter luciferase reporter, 24 h; percent of 10 µM SAHA response; activation, % at 6 µM; actives 0.56% (n = 360,000); AID 540364, 2011;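 active = activation above the average of all compounds screened plus 3 SD, cutoff fixed separately per campaign, cut at about 7.5% in these data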
GalR3 antag – GalR3 antagonists in HEK293 cells, primary screen, cell-based, fluorescence readout. Galanin receptor type 3 (Homo sapiens), O60755. HEK293 GalR3-CNG cAMP membrane potential fluorescence; galR3 body fused to GalR1 C-terminus. inhibition, % at 3 µM. actives 0.44% (n = 360,000). AID 651719, 2012;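 active = inhibition above the screen-wide average plus 3 SD, cut at about 13% in these data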;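 note: forskolin and galanin both at EC90 stimulate the cells; cAMP rise reported by CNG channel membrane potential dye signal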
Target sequence (O60755 1-299 limits assumed): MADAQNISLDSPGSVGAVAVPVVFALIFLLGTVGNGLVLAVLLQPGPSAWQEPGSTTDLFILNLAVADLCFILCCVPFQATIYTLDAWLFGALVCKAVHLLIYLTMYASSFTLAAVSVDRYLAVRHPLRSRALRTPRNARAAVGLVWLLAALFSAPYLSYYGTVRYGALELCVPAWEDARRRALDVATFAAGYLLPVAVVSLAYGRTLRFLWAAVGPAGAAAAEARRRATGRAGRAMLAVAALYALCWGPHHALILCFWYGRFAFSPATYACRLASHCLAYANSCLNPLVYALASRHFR
COUP-TFII inh – NR2F2 transcriptional activity inhibitors, primary screen, cell-based, luciferase reporter, HEK293T, luminescence. COUP transcription factor 2 (Homo sapiens), P24468. HEK293T NGFI-A luciferase reporter. inhibition, % at 8.6 µM. actives 0.7% (n = 370,000). AID 686940, 2013;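 active = inhibition above a per-plate cutoff, mean inhibition of test wells between control levels plus 3 SD, cut at about 38% in these data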;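 note: cells cotransfected with COUP-TFII expression vector driving the NGFI-A reporter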
Target sequence (P24468 whole entry, looked up): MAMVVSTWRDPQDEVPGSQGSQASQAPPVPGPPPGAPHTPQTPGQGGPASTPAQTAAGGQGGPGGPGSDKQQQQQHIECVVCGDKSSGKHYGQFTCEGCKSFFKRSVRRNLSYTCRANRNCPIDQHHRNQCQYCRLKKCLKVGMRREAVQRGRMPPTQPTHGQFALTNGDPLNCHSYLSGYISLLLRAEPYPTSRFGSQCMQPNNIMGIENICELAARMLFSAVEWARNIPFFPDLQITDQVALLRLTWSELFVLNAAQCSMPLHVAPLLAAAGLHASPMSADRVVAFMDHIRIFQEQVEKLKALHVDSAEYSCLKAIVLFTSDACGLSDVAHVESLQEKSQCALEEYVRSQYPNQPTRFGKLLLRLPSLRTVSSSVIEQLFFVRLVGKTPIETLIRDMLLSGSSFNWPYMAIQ
Gli-Sufu antag – Gli-Sufu pathway antagonists, primary screen, luciferase luminescence, Sufu-KO-LIGHT cells, uHTS. Sufu-KO-LIGHT fibroblasts, Gli luciferase reporter luminescence. inhibition, % at 5 µM. actives 0.74% (n = 340,000);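 active = inhibition above about 55%, limit read from the data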
Cardio protect – cardioprotection against H2O2-induced cell death, primary screen, uHTS, H9c2 cells, ATPLite luminescence. protection from H2O2 cell death, % at 20 µM. actives 0.63% (n = 360,000). H9c2 cardiomyocytes, H2O2 injury protection, 2 h. AID 588492, 2011;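 active = compounds giving at least 50% protection of heart cells from peroxide-induced death in the single-dose screen, raw or plate-pattern-corrected value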
Gal4-VP16 ctr – Gal4-VP16 luciferase reporter inhibitors, counter-screen for COUP-TFII antagonist project, cell-based, luminescence, HEK293; inhibition, % at 8.5 µM; actives 25% (n = 2,500); shares compounds with COUP-TFII inh; in the data active = inhibition above about 13%
COUP-TFII conf – NR2F2 transcriptional activity inhibitors, confirmation, cell-based, luciferase reporter, HEK293, triplicate; shares compounds with COUP-TFII inh; HEK293 NGFI-A luciferase reporter, luminescence; inhibition, % at 8.5 µM; actives 45% (n = 2,500); AID 687008, 2013;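 active = mean inhibition over three repeats above a set limit taken from the earlier primary screen, cut at about 38% in these data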
Each line names hits and unclear results; the compound was inactive in the other large screens (follow-up assays come after a bar, where shown). Shown are actives, neighbours in structure and some others; about 3.4% of the full set was active somewhere.

Cc1c(CCC(=O)N2CCC(C(=O)O)CC2)c(=O)oc2cc3oc4c(c3cc12)CCCC4	COUP-TFII inh 60.5 | Gal4-VP16 ctr inactive | COUP-TFII conf inactive
O=C(Cc1cccc(NC(=O)C2CCCN(C(=O)c3ccccc3)C2)c1)Nc1ccc(C(=O)N2CCOCC2)cc1 (centres undefined)	none
Cc1cccc(Nc2ncnc3ccc(Br)cc23)c1	COUP-TFII inh 44.9 | Gal4-VP16 ctr inactive | COUP-TFII conf inactive
COc1cc(OC)cc(C(=O)NCC2CCN(C(=O)C(=O)c3cc4ccccc4o3)CC2)c1	none (no result: FXN GAA850 act, Gli-Sufu antag, Cardio protect)
Cc1cccn2cc(-c3ccc(NC(=O)Cc4ccccc4)cc3)nc12	COUP-TFII inh 54.0 (no result: GalR3 antag) | Gal4-VP16 ctr inactive | COUP-TFII conf inactive
CCOC(=O)N1CCC(N2CCCC(C(=O)c3cccc(OC)c3)C2)CC1 (centres undefined)	none
O=C(Nc1cc(S(=O)(=O)N2CCCCC2)ccc1Cl)c1ccccc1NS(=O)(=O)c1ccc(F)cc1	COUP-TFII inh 47.4 | Gal4-VP16 ctr inactive | COUP-TFII conf inactive
O=C1C(Cl)=C(Nc2ccc3cn[nH]c3c2)C(=O)c2ccccc21	COUP-TFII inh 41.2 | Gal4-VP16 ctr inactive | COUP-TFII conf inactive
COC(=O)c1cc(-c2ccc(F)cc2OCc2ccccc2)c(=O)n2c1CCC2	none (no result: FXN GAA850 act, GalR3 antag, Gli-Sufu antag, Cardio protect)
COc1ccc2c(c1)CNC2CS(=O)(=O)NCC(C)C (centres undefined)	none (no result: FXN GAA850 act, GalR3 antag, Gli-Sufu antag, Cardio protect)
NC(=O)C12C(=O)NC(=O)C1(C(=O)O)C21CCCC1 (centres undefined)	none
O=C(Nc1ccc(S(=O)(=O)NCc2cccnc2)cc1)c1ccccc1Cl	COUP-TFII inh 40.2 | Gal4-VP16 ctr inactive | COUP-TFII conf inactive
COc1ccccc1N1CCN(S(=O)(=O)c2ccc3c(c2)CCC(=O)N3)CC1	none (no result: FXN GAA850 act, GalR3 antag, Gli-Sufu antag, Cardio protect)
O=C(Cn1sc2ccccc2c1=O)Nc1ccc(Br)cc1	none (no result: Gli-Sufu antag)
COc1cccc(CNC(=S)Nc2cc(OC)ccc2OC)c1	none
CCCCNC(=O)C[C@H]1C[C@@]2(C(=O)OC)C(=C[C@H](C(C)C)O[C@@H]2C2CC2)N(CCc2ccc(OC)c(OC)c2)C1=O	none (no result: FXN GAA850 act, GalR3 antag, Gli-Sufu antag, Cardio protect)
Cc1c(/C(O)=C2/C(=O)C(=O)N(CCN3CCOCC3)C2c2ccco2)cnn1-c1ccccc1 (centres undefined)	COUP-TFII inh 60.0 | Gal4-VP16 ctr inactive | COUP-TFII conf 45.8
O=C(c1ccco1)N1CCN=C1SCc1ccc(F)cc1	COUP-TFII inh 57.6 | Gal4-VP16 ctr inactive | COUP-TFII conf inactive
COc1ccc(CNC(=O)c2ccc(CS(=O)(=O)Cc3ccccc3F)o2)cc1	none
COc1cccc(/C=N/Nc2ccc(C(=O)O)cc2)c1O	COUP-TFII inh 69.1, Gli-Sufu antag 72.7 | Gal4-VP16 ctr 65.1 | COUP-TFII conf 92.1
COc1ccccc1NC(=O)c1csc2c1CCCC2	none
Cc1ccc(NC(=O)c2ccccc2N2C(=O)C3C4C=CC(C5CC45)C3C2=O)cc1C (centres undefined)	none
COc1ccc(-c2nc(CCl)cs2)cc1	none
Brc1ccc2ncnc(NCc3ccccc3)c2c1	COUP-TFII inh 57.9 | Gal4-VP16 ctr 18.0 | COUP-TFII conf 48.9
O=C(Nc1ccccc1)C1(c2ccccc2)CC1(Cl)Cl (centres undefined)	none
Cc1ccc(OCc2nnc(SCc3nc4ccccc4[nH]3)n2Cc2ccco2)cc1	COUP-TFII inh 42 | Gal4-VP16 ctr inactive | COUP-TFII conf inactive
COc1ccc(-c2cc(-c3nnc4sc(Cc5cccs5)nn34)[nH]n2)cc1	none (no result: FXN GAA850 act, GalR3 antag, Gli-Sufu antag, Cardio protect)
Cc1ccc2nc(-c3ccc(NC(=O)CSc4nnc(-c5cccc(Cl)c5)n4Cc4ccco4)cc3)sc2c1	none (no result: FXN GAA850 act, GalR3 antag, Gli-Sufu antag, Cardio protect)
C=CCN(CC#CC1=CCCCC1)CC1CC1	none (no result: FXN GAA850 act, GalR3 antag, Gli-Sufu antag, Cardio protect)
O=C(Cc1ccccc1)NCCS(=O)(=O)N1CCN(c2ccccc2)CC1	none
CCn1c(SCC(=O)c2[nH]c(C)c(C(C)=O)c2C)nnc1-c1cccs1	COUP-TFII inh 52 | Gal4-VP16 ctr inactive | COUP-TFII conf inactive
COc1cc(CC(=O)OCC(=O)Nc2sccc2C(N)=O)cc(OC)c1OC	COUP-TFII inh 42.8 | Gal4-VP16 ctr inactive | COUP-TFII conf inactive
O=C1NC(=Nc2ccccc2)S/C1=C\c1cccnc1	none
CC(C)(C)c1ccc(Oc2ccc(NC(=O)C3CC=CCC3C(=O)O)cc2)cc1 (centres undefined)	COUP-TFII inh 91 | Gal4-VP16 ctr 15 | COUP-TFII conf inactive
CC(=O)[C@@]1(O)Cc2c(O)c3c(c(O)c2[C@H](O[C@H]2C[C@H](N)[C@H](O)[C@H](C)O2)C1)C(=O)c1ccccc1C3=O	COUP-TFII inh 58.3 (no result: Gli-Sufu antag) | Gal4-VP16 ctr inactive | COUP-TFII conf 37.9
CCN1CCN(C(=S)NC(=O)c2cccc(Br)c2)CC1	none
CCc1ccc(-c2nc(CN3CCC(C(=O)N4CCN(c5ccccc5)CC4)CC3)c(C)o2)cc1	COUP-TFII inh 42.3 | Gal4-VP16 ctr inactive | COUP-TFII conf inactive
FC(F)(F)c1ccc(/C=N/NC(=S)NC2CCCCC2)cc1	none
Cc1cccc(NC(=O)COc2ccc(Br)cc2)n1	none
Clc1cccc(CNc2nnnn2-c2ccccc2)c1	COUP-TFII inh 38.8 | Gal4-VP16 ctr inactive | COUP-TFII conf inactive
Cc1nnc(SCC(=O)N2CCC(c3noc4ccc(F)cc34)CC2)s1	COUP-TFII inh 49.4 | Gal4-VP16 ctr inactive | COUP-TFII conf inactive
CCN(CC)S(=O)(=O)c1cc(NC(=O)C2CCN(c3ncnc4sc(C)c(C)c34)CC2)ccc1Cl	none
CCCCNC(=O)C[C@H]1C[C@@]2(C(=O)OC)C(=C[C@H](C(C)C)O[C@@H]2C2CC2)N(Cc2ccco2)C1=O	none (no result: FXN GAA850 act, GalR3 antag, Gli-Sufu antag, Cardio protect)
CCOC(=O)[C@]12CCC=C1N(Cc1cccc3ccccc13)C(=O)[C@H](CC(=O)NCc1ccc(OC)c(OC)c1)C2	COUP-TFII inh 37.4 (no result: FXN GAA850 act, Gli-Sufu antag, Cardio protect) | Gal4-VP16 ctr inactive | COUP-TFII conf inactive
CC(=O)C(C(C)=O)c1c(Cl)c(O)c(O)c2c(C(=O)c3ccccc3)coc12	COUP-TFII inh 67.5 | Gal4-VP16 ctr 14.1 | COUP-TFII conf 59.9
Cc1ccc(O)c(/C=N/NC(=O)CN2CCCC2)c1	none
Cc1ccccc1CN1CCN(CCCc2ccccc2)C(CCO)C1 (centres undefined)	none
